Results from PubChem BioAssay (NCATS).
“And” between values parts separate entries of the source, which are not always exact repeats. Identical values can stand only once. Results filed as inconclusive are left out. Where a call stands in place of a potency, no number is given. More than one record can exist for a structure, and the calls need not agree. The source made the active and inactive calls. Calls come from the whole dose curve; as a rule, active = well fitted curve in the direction sought with a large enough effect; inconclusive = small, poorly fitted or top-dose-only effect, or another doubt; inactive = no such curve, though single readings can be large; an effect the other way counts as inactive or inconclusive.

How the values were obtained:
[1] = Identifying Small Molecule Inhibitors of Pancreatic Cancer Stem Cells (Panc1, Adherent) (AID 1259362); settings: Potency: viability
In short: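 Luminescent ATP readout (CellTiter-Glo) quantifies surviving cells after a 48 h drug incubation. Normalization uses DMSO wells as no inhibition and media-only wells as full inhibition; bortezomib served as positive control.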

[2] = P-glycoprotein substrates identified in KB-8-5-11 adenocarcinoma cell line, qHTS therapeutic library screen (AID 1346987); note: nearly all actives have a fitted effect of over 65% in size; for activity change, negative = cytotoxicity: series mostly up to about 44 µM
In short: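 KB-8-5-11: colchicine-selected sub-line of KB-3-1 over-expressing P-gp; assay medium lacked colchicine. 72 h drug exposure at 37 degree C, CellTiter-Glo.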

[3] = qHTS of pediatric cancer cell lines to identify multiple opportunities for drug repurposing: Primary screen for NB-EBc1 cells (AID 1347095)
In short: (§1)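 CRCs from 8- or 11-point titrations (lowest final 0.59 nM NPC, 0.78 nM MIPE). Cell viability: CellTiter-Glo after 48 h incubation, 15 min room-temperature development, luminescence imaging.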

[4] = qHTS of pediatric cancer cell lines to identify multiple opportunities for drug repurposing: Primary screen for Saos-2 cells (AID 1347097); note: nearly all actives have a fitted effect of over 40% in size
In short: as §1

[5] = P-glycoprotein substrates identified in KB-3-1 adenocarcinoma cell line, qHTS therapeutic library screen (AID 1346986); note: nearly all actives have a fitted effect of over 60% in size;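 note: potency is for cytotoxicity meaning loss of cell viability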
In short: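 KB-3-1 parental cells and P-gp-overexpressing KB-8-5-11 (colchicine omitted during assay) plated at 500 cells/well, dosed in dose-response, incubated 72 h at 37 degree C. CellTiter-Glo luminescence read; KB-8-5-11 also tested with tariquidar.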

[6] = NS1 protein of Zika virus - qHTS assay to identify small molecule inhibitors in human HEK 293 cells (AID 1347053); note: nearly all actives have a fitted effect of over 55% in size
In short: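 HEK 293; 20 h pre-culture, 37 C/5% CO2; cpd 1 h pre-infection; ZIKV MR766, MOI = 0.5, 24 h, 37 C; TR-FRET NS1 readout (two anti-NS1 Abs); norm. to no-virus vs infected.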

[7] = qHTS of pediatric cancer cell lines to identify multiple opportunities for drug repurposing: Primary screen for TC32 cells (AID 1347089); note: nearly all actives have a fitted effect of over 60% in size
In short: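 Luminescent ATP read-out (CellTiter-Glo) of metabolically active TC32 cells after 48 h exposure. Concentration-response curves came from 11-point (MIPE, 0.78 nM–46 µM) or 8-point (NPC, 0.59 nM–46 µM) primary titrations; follow-up used 11 points.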

[8] = qHTS of pediatric cancer cell lines to identify multiple opportunities for drug repurposing: Primary screen for DAOY cells (AID 1347090); note: nearly all actives have a fitted effect of over 55% in size; for activity change, negative = cytotoxic: series mostly up to about 46 µM
In short: (§2)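 Eight- or eleven-point concentration series, 48 h treatment at 37 degrees C in growth media; readout CellTiter-Glo luminescence. Potency and efficacy were taken from the concentration-response curves.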

[9] = qHTS of pediatric cancer cell lines to identify multiple opportunities for drug repurposing: Primary screen for SJ-GBM2 cells (AID 1347091)
In short: as §2

[10] = qHTS of pediatric cancer cell lines to identify multiple opportunities for drug repurposing: Primary screen for SK-N-MC cells (AID 1347093); for activity change, negative = cytotoxic: series mostly up to about 46 µM
In short: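 Metabolically active cells were quantified by ATP-dependent luminescence (CellTiter-Glo, 15 min at room temperature) following 48 h treatment. Cells had been plated at 500-1,000 per well and settled for 5 h beforehand.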

[11] = qHTS of pediatric cancer cell lines to identify multiple opportunities for drug repurposing: Primary screen for BT-37 cells (AID 1347094); for activity change, negative = cytotoxic: series mostly up to about 57 µM
In short: as §1

[12] = qHTS of pediatric cancer cell lines to identify multiple opportunities for drug repurposing: Primary screen for U-2 OS cells (AID 1347096); note: nearly all actives have a fitted effect of over 50% in size
In short: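 Cells (500-1,000/well) in growth media were settled 5 h at 37 degrees C, then given compounds for 48 h. Viability was read as CellTiter-Glo luminescence. Primary runs used MIPE at 11 points (0.78 nM-46 µM) and NPC at 8 points (0.59 nM-46 µM); follow-ups used 11 points.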

[13] = qHTS of pediatric cancer cell lines to identify multiple opportunities for drug repurposing: Primary screen for A673 cells (AID 1347092); note: nearly all actives have a fitted effect of over 45% in size
In short: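 Cell viability of A673 measured by CellTiter-Glo ATP luminescence after 48 hours compound exposure. Dilution series spanned 0.78 nM to 46 µM (MIPE, 11-point) or 0.59 nM to 46 µM (NPC, 8-point); bortezomib 2.3 uM positive control.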
Potency is the fitted concentration of half-maximal effect.

O=C(O)c1ccc(O)c2ncc(N3CCOCC3)cc12
Potency [1]: inactive
Potency [2]: inactive
Potency [3]: 20900 nM (active)
Potency [4]: 23500 nM (active)

Cn1c(=O)c(-c2c(Cl)cccc2Cl)cc2cnc(Nc3cccc(C(=O)O)c3)nc21
Potency [5]: inactive
Potency [2]: inactive and 4.61 µM (active)
Potency [6]: inactive
Potency [7]: inactive
Potency [8]: 372 nM (active)
Potency [9]: 526 nM (active)
Potency [10]: 93.5 nM (active)
Potency [11]: inactive
Potency [3]: 1320 nM (active)
Potency [4]: 743 nM (active)

Cn1cc(-c2ccc3nnc(Sc4ccc5ncccc5c4)n3n2)cn1
Potency [1]: inactive
Potency [6]: inactive
Potency [7]: inactive
Potency [8]: 11800 nM (active)
Potency [9]: 11.8 nM (active)
Potency [11]: inactive
Potency [3]: inactive
Potency [12]: inactive

COc1ccc(-c2ccc3ncc4c(c3c2)n(-c2ccc(N3CCNCC3)c(C(F)(F)F)c2)c(=O)n4C)cn1
Potency [5]: 23.1 nM (active)
Potency [2]: 8.3 nM (active) and 184 nM (active) and 206 nM (active)
Potency [6]: 6620 nM (active)
Potency [7]: 16.5 nM (active)
Potency [8]: 590 nM (active)
Potency [9]: 13.2 nM (active)
Potency [13]: 372 nM (active)
Potency [10]: 3.7 nM (active)
Potency [11]: 30.6 nM (active)
Potency [3]: 14.8 nM (active)
Potency [12]: 7430 nM (active)
Potency [4]: 418 nM (active)

CN[C@H]1[C@@H](O[C@@H]2[C@H](O[C@@H]3[C@@H](O)[C@@H](O)[C@@H](N=C(N)N)[C@@H](O)[C@@H]3N=C(N)N)O[C@H](C)[C@@]2(O)C=O)O[C@@H](CO)[C@@H](O)[C@H]1O
outcome [5]: inactive [at 9.29 µM]
activity change, negative = cytotoxicity [2]: 9.82% [at 9.29 µM] (inactive)
Potency [6]: inactive
activity change, negative = cytotoxic [7]: 6.69% [at 9.17 µM] (inactive)
activity change, negative = cytotoxic [8]: 1.78% [at 9.22 µM] (inactive)
activity change, negative = cytotoxic [9]: 13.3% [at 9.22 µM] (inactive)
activity change, negative = cytotoxic [13]: -1.15% [at 9.22 µM] (inactive)
activity change, negative = cytotoxic [10]: -4.87% [at 9.22 µM] (inactive)
activity change, negative = cytotoxic [11]: 3.99% [at 11.5 µM] (inactive)
activity change, negative = cytotoxic [3]: 7.3% [at 9.22 µM] (inactive)
activity change, negative = cytotoxic [12]: 13% [at 9.22 µM] (inactive)

CC(O)=C(C#N)C(=O)Nc1ccc(C(F)(F)F)cc1
Potency [1]: inactive
Potency [6]: 13200 nM (active)
Potency [13]: 18700 nM (active)
Potency [3]: 4180 nM (active)
Potency [12]: inactive

CC(=O)NCCC(=O)N[C@@H](CCC(N)=O)C(=O)N[C@@H](CO)C(=O)N[C@@H](CCC(N)=O)C(=O)N[C@@H](CCC(N)=O)C(=O)N[C@H](C(=O)N[C@@H](Cc1ccccc1)C(=O)N[C@]1(C)CCCCCCC=CCCC[C@@](C)(C(=O)N[C@@H](CCC(N)=O)C(=O)N[C@@H](CC(N)=O)C(N)=O)NC(=O)[C@H](CC(C)C)NC(=O)[C@H](CC(C)C)NC(=O)[C@@H](CCCNC(=N)N)NC(=O)[C@H](Cc2c[nH]c3ccccc23)NC(=O)[C@H](CC(C)C)NC(=O)[C@H](CC(N)=O)NC1=O)[C@H](C)O
Potency [1]: inactive
Potency [5]: inactive
Potency [7]: inactive
Potency [9]: inactive
Potency [3]: inactive
Potency [12]: inactive
Potency [4]: inactive

COc1cccc(OC)c1-c1cc(C(=O)NC2(C(=O)O)C3CC4CC(C3)CC2C4)nn1-c1ccnc2cc(Cl)ccc12 (stereo unspecified)
Potency [1]: inactive
Potency [5]: inactive
Potency [2]: inactive
Potency [6]: inactive
Potency [7]: inactive
Potency [8]: inactive
Potency [9]: 26400 nM (active)
Potency [13]: inactive
Potency [11]: inactive
Potency [12]: inactive
Potency [4]: inactive

COC(=O)Nc1ccc(-c2nc(N3CCOCC3)c3cnn(C4CCN(C(=O)OC)CC4)c3n2)cc1
Potency [1]: inactive
Potency [5]: 1640 nM (active)
Potency [2]: 469 nM (active) and 1.46 µM (active)
Potency [8]: 1870 nM (active)
Potency [9]: 4690 nM (active)
Potency [13]: 590 nM (active)
Potency [11]: 122 nM (active)
Potency [3]: 8.3 nM (active)
Potency [4]: 2960 nM (active)

O=c1cc(-c2ccc(O)c(O)c2)oc2cc(O)cc(O)c12
Potency [5]: inactive
Potency [2]: inactive
Potency [6]: inactive
Potency [7]: inactive
Potency [8]: inactive
Potency [9]: inactive
Potency [11]: inactive
Potency [3]: inactive
Potency [12]: inactive
Potency [4]: inactive

CC(C)CN(C[C@@H](O)[C@H](Cc1ccccc1)NC(=O)O[C@H]1CO[C@H]2OCC[C@H]21)S(=O)(=O)c1ccc(N)cc1
Potency [5]: inactive
Potency [2]: inactive
Potency [6]: inactive
Potency [7]: inactive
Potency [8]: 14800 nM (active)
Potency [9]: inactive
Potency [13]: 5900 nM (active)
Potency [10]: 2350 nM (active)
Potency [11]: 6110 nM (active)
Potency [4]: 20900 nM (active)

CCOC(=O)N1CCN([N+]([O-])=NOc2cc(ON=[N+]([O-])N3CCN(C(=O)OCC)CC3)c([N+](=O)[O-])cc2[N+](=O)[O-])CC1
Potency [5]: inactive
Potency [2]: inactive
Potency [6]: inactive
Potency [7]: inactive
Potency [8]: inactive
Potency [9]: 14800 nM (active)
Potency [13]: inactive
Potency [10]: inactive
Potency [11]: inactive
Potency [3]: 5900 nM (active)
Potency [12]: inactive
Potency [4]: inactive

CCN1C[C@H](C)n2c(c(O)c3c(=O)n(Cc4ccc(F)c(Cl)c4)nc(C(=O)NC)c32)C1=O
Potency [5]: inactive
Potency [2]: inactive
Potency [6]: inactive
Potency [7]: inactive
Potency [9]: inactive
Potency [13]: inactive
Potency [10]: inactive
Potency [11]: inactive
Potency [3]: inactive
Potency [12]: inactive
Potency [4]: inactive

CCOC(=O)[C@@H](N)CCC(=O)N[C@@H](CSCc1ccccc1)C(=O)N[C@@H](C(=O)OCC)c1ccccc1
Potency [1]: inactive
Potency [2]: inactive
Potency [8]: inactive
Potency [9]: inactive
Potency [11]: inactive
Potency [3]: inactive
Potency [12]: inactive
Potency [4]: inactive

O=C(NCCCCN1CCOCC1)c1cc2ccccc2o1
Potency [5]: inactive
Potency [2]: inactive
Potency [6]: inactive
Potency [7]: inactive
Potency [8]: inactive
Potency [9]: inactive
Potency [13]: inactive
Potency [11]: inactive
Potency [3]: inactive
Potency [12]: inactive
Potency [4]: inactive

O=C(Nc1cccc(Cl)c1)Nc1ncc(CCNc2ncnc3ccsc23)s1
Potency [1]: 18700 nM (active)
Potency [2]: 1.16 µM (active)
Potency [6]: inactive
Potency [7]: 739 nM (active)
Potency [13]: 14800 nM (active)
Potency [12]: inactive
Potency [4]: 2960 nM (active)
